Data: PubChem BioAssay
Active and inactive are the calls of the source.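 The calls were made as follows, unless noted: active = visually confirmed hit in the image check and inhibition above 20%; inconclusive = visually confirmed hit but inhibition not above 20%; inactive = no visual hit in the image check.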

Columns and labels:
[1] = inhibitors of TNFa-induced NFkB p65 translocation, primary screen, imaging, HUVEC, MLSMR starter and 10KST1 sets (AID 438;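 active = inhibition above 20% together with a positive visual image hit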;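 also: compound added about 3h40 before a 20 min TNFalpha stimulation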;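 as to inhibition: signal is the nuclear over cytoplasmic p65 intensity ratio per well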); details: HUVEC TNFa-induced p65 nuclear translocation; cell count: measured here: nuclei count (cytotoxicity indicator), at 2.08 µM; inhibition: at 2 µM, stronger effect = higher value, 0% TNFa-plus-vehicle, 100% no-TNFa wells
[2] = inhibitors of mutant huntingtin aggregation, primary screen, imaging, exon1htt(103Q)mCFP cells, high-content imaging (AID 483;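 active = visual image review flags a hit and inhibition of aggregation exceeds 20%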;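 also: compound exposure lasted 3 days before fixation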;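 as to nuclei count: percent of the per-plate median nuclei count of sample wells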); details: exon1htt(103Q)mCFP cell line, aggregate imaging, at 2 µM; inhibition of aggregation: stronger effect = higher value; nuclei count: measured here: cell count, toxicity
[3] = inhibitors of E-selectin induction by TNFa, primary screen, imaging, HUVEC, immunofluorescence, MLSMR starter and 10KST1 sets (AID 487); details: HUVEC TNFalpha-induced E-selectin immunofluorescence imaging, at 2 µM; inhibition: stronger effect = higher value; nuclei count: measured here: cell number, toxicity;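 as to inhibition: signal is fraction of cell area covered by stained E-selectin grains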;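 as to nuclei count: 100% = median nuclei count of all wells on the same plate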
[4] = target: Voltage-gated potassium channel subunit beta-2 (Rattus norvegicus) (UniProt P62483); assay: KvBeta enzyme negative modulators, primary screen, biochemical, NADPH fluorescence (AID 622;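 active = fluorescence slope higher than the sample average by over 3 SD, cut at about -0.22 in these data, passing the limit was not always enough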;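 also: slope of raw intensity against log time taken from 70 to 1610 s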); details: recombinant KvBeta, 4-cyanobenzaldehyde reduction, at 10 µM, stronger effect = higher value
[5] = target: Voltage-gated potassium channel subunit beta-2 (Rattus norvegicus) (UniProt P62483); assay: KvBeta positive modulators, primary screen, biochemical, NADPH fluorescence (AID 623;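 active = NADPH fluorescence slope more negative than the mean of all samples by about 3 SD, 99.7% confidence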;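 also: fluorescence intensity change per second fitted from 20 to 320 s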); details: Recombinant KvBeta, NADPH fluorescence decrease slope, 10 min; at 10 µM; stronger effect = lower value
[6] = target: Alpha-2C adrenergic receptor (Homo sapiens) (UniProt P18825); assay: modulators of alpha2C/GIRK thallium flux, primary screen, cell-based, HEK293 alpha2C/GIRK1/2 (AID 624;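 active = fluorescence slope after compound addition differing from the mean of all screened samples at 99.7% confidence, in either direction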;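 also: slope of fluorescence ratio to pre-addition baseline per second over 15 to 24 s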); details: thallium flux BTC fluorescence, at 10 µM, actives lie on both sides
[7] = inhibitors of Sendai virus-induced IRF3 signaling, primary screen, TLR/RLR signaling modifier project, cell-based, Sendai virus stimulus, luciferase, 10K MLSCN set (AID 602276;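 active = inhibition at or above 50% at 10 µM; inactive = inhibition below 50%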;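 also: firefly luciferase from ISG56 promoter only with Renilla not read in this screen; 0% = Sendai virus plus DMSO and 100% = medium plus DMSO without virus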); details: HEK293 RL24 IRF3 luciferase reporter, at 10 µM, stronger effect = higher value
[8] = inhibitors of poly I:C-induced TLR3 signaling, primary screen, cell-based, poly I:C stimulus, luciferase, 10K MLSCN set (AID 602277;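 active = inhibition of the reporter signal at or above 50%; inactive = inhibition below 50%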); details: HEK293-TLR3 RL24 IRF3 luciferase reporter, at 10 µM, stronger effect = higher value

Alpha-2C adrenergic receptor (Homo sapiens), sequence (P18825 whole entry, looked up): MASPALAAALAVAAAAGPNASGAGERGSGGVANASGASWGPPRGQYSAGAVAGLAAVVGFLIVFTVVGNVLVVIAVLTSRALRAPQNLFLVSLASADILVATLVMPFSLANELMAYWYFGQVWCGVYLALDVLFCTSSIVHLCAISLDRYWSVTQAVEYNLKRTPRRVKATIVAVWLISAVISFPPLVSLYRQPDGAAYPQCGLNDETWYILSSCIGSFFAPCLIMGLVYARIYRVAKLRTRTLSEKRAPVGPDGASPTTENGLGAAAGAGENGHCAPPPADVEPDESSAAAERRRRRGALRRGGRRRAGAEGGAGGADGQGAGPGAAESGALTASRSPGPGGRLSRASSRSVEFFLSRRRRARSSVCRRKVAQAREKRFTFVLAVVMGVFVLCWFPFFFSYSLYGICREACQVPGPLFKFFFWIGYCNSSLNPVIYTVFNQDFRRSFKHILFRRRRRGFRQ
Voltage-gated potassium channel subunit beta-2 (Rattus norvegicus), sequence (P62483 whole entry, looked up): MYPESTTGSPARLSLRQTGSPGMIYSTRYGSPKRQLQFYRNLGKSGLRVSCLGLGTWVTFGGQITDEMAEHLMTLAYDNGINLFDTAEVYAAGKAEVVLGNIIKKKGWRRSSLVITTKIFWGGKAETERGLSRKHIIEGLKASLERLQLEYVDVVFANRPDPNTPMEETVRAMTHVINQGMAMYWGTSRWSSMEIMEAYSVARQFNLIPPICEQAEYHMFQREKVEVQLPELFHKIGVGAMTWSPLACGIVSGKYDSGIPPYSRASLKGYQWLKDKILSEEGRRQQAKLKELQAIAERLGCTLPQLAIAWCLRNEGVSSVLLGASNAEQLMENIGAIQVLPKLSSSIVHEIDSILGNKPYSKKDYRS

Row | Structure (SMILES) | cell count [1] | inhibition [1] | inhibition of aggregation [2] | nuclei count [2] [%] | inhibition [3] | nuclei count [3] [%] | fluorescence slope [4] | NADPH fluorescence slope [5] | slope [6] | inhibition [7] | inhibition [8]
1 | CC(=O)Nc1nc2c(c3c1c(=O)oc1ccccc13)CC(C)CC2 (stereo not drawn) | 509 | -11.6% (inactive) | 14.7% (inactive) | 61.9 | 13.1% (inactive) | 82.7 | -0.457 (inactive) | -1.3e-05 (inactive) | 0.00575 (inactive) | 12.8% (inactive) | 32.3% (inactive)
2 | CC(NC(=O)c1ccc2c(c1)OCO2)C(c1cccs1)N1CCOCC1 (stereo not drawn) | 462 | -6.6% (inactive) | 17.3% (inactive) | 113 | -29.4% (inactive) | 115 | -0.618 (inactive) | 2.3e-05 (inactive) | 0.00632 (inactive) | 12.6% (inactive) | 15.4% (inactive)
3 | Cc1ccc(-n2c(SCC3CCCCO3)nnc2-c2ccco2)cc1 (stereo not drawn) | 573 | 0.5% (inactive) | 7.5% (inactive) | 86.9 | -17.5% (inactive) | 102 | -0.413 (inactive) | -4.4e-05 (inactive) | 0.00422 (inactive) | 20.5% (inactive) | 25.2% (inactive)
4 | COc1ccc(/C=N/O)cc1COc1ccc(NC(C)=O)cc1 | 667 | 9.6% (inactive) | -10.6% (inactive) | 113 | -30.3% (inactive) | 64.4 | -0.589 (inactive) | -1.6e-05 (inactive) | 0.00667 (inactive) | 6.34% (inactive) | 10.2% (inactive)
5 | CCCCOc1ccc(-c2nnn(C(C)(C)C(=O)OC)n2)cc1 | 602 | -6.3% (inactive) | 7% (inactive) | 67.8 | 1.6% (inactive) | 102 | -0.502 (inactive) | -0.00029 (active) | 0.0068 (inactive) | -33.8% (inactive) | -125% (inactive)
6 | O=C(CNS(=O)(=O)c1ccccc1)NCc1ccccn1 | 707 | -2.1% (inactive) | -10.6% (inactive) | 106 | -25.5% (inactive) | 113 | -0.517 (inactive) | -1.9e-05 (inactive) | 0.00515 (inactive) | 20.5% (inactive) | 16.3% (inactive)
7 | CS(=O)(=O)N(CC(=O)Nc1cccc(F)c1)Cc1ccccc1 | 381 | -0.2% (inactive) | 2.5% (inactive) | 107 | -19.3% (inactive) | 106 | -0.467 (inactive) | -3.7e-05 (inactive) | 0.00637 (inactive) | 5.19% (inactive) | 30.7% (inactive)
8 | CCC(=O)c1cc(F)c(N2CCN(C(=O)c3ccco3)CC2)cc1C | 611 | -1.3% (inactive) | -12.2% (inactive) | 128 | -10.1% (inactive) | 104 | -0.519 (inactive) | -4.1e-05 (inactive) | 0.00579 (inactive) | 1.51% (inactive) | -21.1% (inactive)
9 | COc1ccc(-c2noc(-c3ccccc3C(=O)Nc3cccnc3)n2)cc1 | 218 | 6.7% (inactive) | 0.1% (inactive) | 87.6 | -54.7% (inactive) | 95.3 | -0.601 (inactive) | 1.8e-05 (inactive) | 0.00583 (inactive) | 12.1% (inactive) | 12.9% (inactive)
10 | CCCC(=O)n1nc(-c2ccc(OC)cc2)nc1N | 239 | -3.7% (inactive) | 17.1% (inactive) | 80 | -20.1% (inactive) | 77 | -0.483 (inactive) | -4.3e-05 (inactive) | 0.00574 (inactive) | 12.9% (inactive) | 14.6% (inactive)
11 | CCOc1ccccc1C1CC(=O)Nc2cc3c(cc21)OCO3 (stereo not drawn) | 266 | 14.4% (inactive) | -18.8% (inactive) | 86.9 | -9.8% (inactive) | 98.7 | -0.38 (inactive) | -4.6e-05 (inactive) | 0.00457 (inactive) | 3.25% (inactive) | 40.2% (inactive)
12 | Cc1cnc(C(=O)Nc2ccc(N3CCN(C(=O)OC(C)(C)C)CC3)cc2)cn1 | 316 | 8.7% (inactive) | -7.1% (inactive) | 4.4 | -1.6% (inactive) | 93.1 | -0.636 (inactive) | -3.5e-05 (inactive) | 0.00617 (inactive) | -2.13% (inactive) | 6.1% (inactive)
13 | CC1(C)CC(=O)C(C=NCc2ccc3c(c2)OCO3)=C(O)C1 | 665 | -29.5% (inactive) | 2.3% (inactive) | 104 | -10.4% (inactive) | 93.7 | -0.459 (inactive) | 3.1e-05 (inactive) | 0.00553 (inactive) | 13.9% (inactive) | 19.8% (inactive)
14 | O=C(NCc1cccnc1)c1ccc(Cl)c(Cl)c1 | 751 | -5% (inactive) | 25.4% (inactive) | 102 | 16.9% (inactive) | 102 | -0.639 (inactive) | -5.9e-06 (inactive) | 0.00439 (inactive) | 17% (inactive) | 7.17% (inactive)
15 | COc1ccc(NC(=O)NCCN2C(=O)C3C4C=CC(C4)C3C2=O)cc1 (stereo not drawn) | 572 | -0.8% (inactive) | 0.8% (inactive) | 75.5 | -25.1% (inactive) | 110 | -0.54 (inactive) | -3.1e-05 (inactive) | 0.00569 (inactive) | -29.6% (inactive) | -73.3% (inactive)
16 | COc1ccc(N(CC(=O)Nc2ccc3c(c2)OCCO3)S(=O)(=O)c2cccnc2)cc1 | 515 | -3.3% (inactive) | 13.1% (inactive) | 117 | -36.8% (inactive) | 122 | -0.608 (inactive) | -7e-05 (inactive) | 0.00783 (inactive) | -5.76% (inactive) | 17.1% (inactive)
17 | COc1ccccc1N1CCN(Cc2nnnn2CCc2ccccc2)CC1 | 497 | -3.1% (inactive) | 2% (inactive) | 99.9 | -42.8% (inactive) | 92 | -0.565 (inactive) | 8e-05 (inactive) | 0.00514 (inactive) | -6.87% (inactive) | 0.354% (inactive)
18 | CC(C)C(c1nnnn1C1CCCC1)N1CCN(C(=O)c2ccco2)CC1 (stereo not drawn) | 426 | 9.7% (inactive) | -33.8% (inactive) | 67.7 | -101% (inactive) | 115 | -0.566 (inactive) | -1.1e-05 (inactive) | 0.00617 (inactive) | -4.43% (inactive) | 4.27% (inactive)
19 | CCN1CCN(c2nc3c(c(=O)n(C)c(=O)n3C)n2CCSc2ncccn2)CC1 | 295 | -0.5% (inactive) | -7.5% (inactive) | 97.8 | -130% (inactive) | 116 | -0.506 (inactive) | -9.3e-06 (inactive) | 0.00522 (inactive) | 0.292% (inactive) | 13% (inactive)
20 | Clc1c(CSc2nc3ccccc3o2)nc2sccn12 | 651 | 7.3% (inactive) | 7.5% (inactive) | 99.8 | -149% (inactive) | 89.3 | -0.507 (inactive) | -4.4e-05 (inactive) | 0.00562 (inactive) | -56.6% (inactive) | -207% (inactive)
21 | O=C(CC(CC(=O)c1ccccc1)C(=O)O)c1ccccc1 | 393 | 8.7% (inactive) | -4.6% (inactive) | 91.9 | -52.5% (inactive) | 109 | -0.525 (inactive) | -3.8e-05 (inactive) | 0.0059 (inactive) | -0.637% (inactive) | -0.177% (inactive)
22 | CCc1c(C(=O)Nc2ncn(Cc3cccc(C)c3)n2)csc1C | 630 | 1.2% (inactive) | 2% (inactive) | 97.3 | -66.7% (inactive) | 110 | -0.343 (inactive) | -4.3e-05 (inactive) | 0.00495 (inactive) | 7.43% (inactive) | 15.5% (inactive)
23 | COc1cccc(NC(=O)CSc2nnc(Cc3cccn3C)n2-c2ccc(F)cc2)c1 | 567 | -3.3% (inactive) | 38.3% (inactive) | 85.3 | 26.6% (inactive) | 110 | -0.594 (inactive) | -2.4e-05 (inactive) | 0.00609 (inactive) | -1.59% (inactive) | 15.6% (inactive)
24 | CCOC(=O)C(NC(=O)CC)(Nc1ccc(S(=O)(=O)Nc2onc(C)c2C)cc1)C(F)(F)F (stereo not drawn) | 320 | 3.4% (inactive) | 0.6% (inactive) | 95 | -27.3% (inactive) | 104 | -0.61 (inactive) | -1.1e-05 (inactive) | 0.00634 (inactive) | 11.3% (inactive) | 14.1% (inactive)
25 | COc1ccc(S(=O)(=O)Cc2ccc(C(=O)N3CCN(Cc4ccccc4)CC3)o2)cc1 | 583 | -4.8% (inactive) | 21.6% (inactive) | 98.6 | -37.7% (inactive) | 121 | -0.588 (inactive) | -1.9e-05 (inactive) | 0.0068 (inactive) | -3.69% (inactive) | 28.9% (inactive)
26 | CC(C)CNS(=O)(=O)c1ccc(CCC(=O)NCc2ccco2)cc1 | 572 | 33.1% (active) | 7% (inactive) | 85 | -57.5% (inactive) | 137 | -0.511 (inactive) | 1.9e-05 (inactive) | 0.00549 (inactive) | 11.1% (inactive) | 14.7% (inactive)
27 | CCCC1CCC(C(=O)Nn2cnc3ccccc3c2=O)CC1 (stereo not drawn) | 271 | 3.9% (inactive) | 17.1% (inactive) | 86.9 | 33.8% (inactive) | 77.6 | -0.478 (inactive) | 2.4e-05 (inactive) | 0.00566 (inactive) | 6.74% (inactive) | 21.4% (inactive)
28 | O=C(c1ccco1)N1CCN(c2nc(C(F)(F)F)nc3c2nnn3Cc2ccccc2)CC1 | 534 | -2.5% (inactive) | -6.6% (inactive) | 87.1 | -10.1% (inactive) | 103 | -0.484 (inactive) | -5.9e-05 (inactive) | 0.00661 (inactive) | 3.06% (inactive) | -42% (inactive)
